Molecules are shown by their SMILES. Inconclusive results are not listed. A number with no mark means an inactive call. Calls come from the whole dose curve; as a rule, active = well fitted activation curve with a large enough effect; inconclusive = small, poorly fitted or top-dose-only effect; inactive = no such curve, though single readings can be large or run the other way.

The target in the assay is Cellular tumor antigen p53 (Homo sapiens) (UniProt P04637). Briefly: Primary qHTS for small molecule compounds that upregulate eGFP-tagged delta133p53alpha (in N-terminal) cells. (AID 2060322).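 Note: series mostly up to about 56 µM; 0% = DMSO vehicle and 100% = reference activator; nearly all actives have a fitted effect of over 75% in size.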 The note with it: NCI-H358 eGFP-delta133p53alpha fluorescence, 24 h; activation: hits give high values. The essentials: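 NCI-H358 cells pre-induced 24 h with 10 ng/ml doxycycline to express N-terminal eGFP-delta133p53alpha, then dosed 24 h at 37C without doxycycline; fixed, Hoechst-stained, GFP intensity by laser scanning cytometry, normalized to DMSO (0%) and 57.5 uM 5-azacytidine (100%).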
Chain of Cellular tumor antigen p53 (Homo sapiens) (P04637 whole entry, looked up): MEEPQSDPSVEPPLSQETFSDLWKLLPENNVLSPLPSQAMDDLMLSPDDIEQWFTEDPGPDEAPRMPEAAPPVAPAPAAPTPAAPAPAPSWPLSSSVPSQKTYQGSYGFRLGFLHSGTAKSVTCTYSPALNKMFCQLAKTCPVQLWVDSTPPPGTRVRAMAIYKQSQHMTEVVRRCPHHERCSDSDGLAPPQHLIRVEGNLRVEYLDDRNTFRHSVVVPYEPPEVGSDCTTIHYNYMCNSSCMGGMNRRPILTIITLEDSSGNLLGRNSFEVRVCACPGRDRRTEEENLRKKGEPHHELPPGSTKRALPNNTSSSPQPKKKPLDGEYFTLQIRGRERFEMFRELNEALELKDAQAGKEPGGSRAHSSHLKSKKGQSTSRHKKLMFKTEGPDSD
On the technique in general: In qHTS, concentration-response curves come from the screen itself.
Regarding `O=C(O)[C@H]1O[C@H](Oc2cc3oc(-c4ccccc4)cc(=O)c3c(O)c2O)[C@H](O)[C@@H](O)[C@H]1O`, the activation was 28.4%.

For the compound `CCC1NC(=O)c2cc(S(N)(=O)=O)c(Cl)cc2N1` (centres undefined), the activation was -21.8%.

On to `CC1(C)[C@@H](OC(=O)CCC(=O)O)CC[C@]2(C)[C@H]3C(=O)C=C4[C@@H]5C[C@@](C)(C(=O)O)CC[C@]5(C)CC[C@@]4(C)[C@]3(C)CC[C@@H]12`, for which the activation was 0.565%.

As for `CN(C)c1cc(NC(=O)CNC(C)(C)C)c(O)c2c1C[C@@H]1C[C@H]3[C@H](N(C)C)C(=O)C(C(N)=O)=C(O)[C@@]3(O)C(=O)C1=C2O`, the activation is -7.92%.

With `O=c1[nH]c2cc(C(F)(F)F)c(N3CCOCC3)cc2n(CP(=O)(O)O)c1=O`, the activation is 6.21%.

Regarding `Cc1ncc(CO)c(C=O)c1O`, the activation was -3.35%.

With `CNC(=O)CN(CCN(CCN(CC(=O)[O-])CC(=O)NC)CC(=O)[O-])CC(=O)[O-].O.[Gd+3]`, the activation was 0.837%.

With `CCCCN(CCCC)CCCOC(=O)c1ccc(N)cc1`, the activation was -2.51%.

`CC1(c2ccccc2)OC(C(=O)O)=CC1=O` (centres undefined): the activation was 26.8%.

Take `Cc1c(Nc2ncccc2C(=O)O)cccc1C(F)(F)F`: the activation was -5.08%.

As for `O=S(=O)(O)c1cc(I)c(O)c2ncccc12`, the activation was 11.7%.

On to `CCCc1c2oc(C(=O)O)cc(=O)c2cc2c(=O)cc(C(=O)O)n(CC)c12`, for which the activation is -10%.

With `CCNC(=O)Nc1ccc(Oc2ncnc(N)c2C=NOC)cc1Cl`, the activation is -10.2%.

`O=C1C(O)=C(O)C(=O)C(O)=C1O`: the activation was -14.1%.

Source of the values: PubChem BioAssay (NCATS).
